In the library only some 1.4% were active in any assay of this set; here they are far more common.
pCIP destab – p/CIP-EGFP fusion destabilizers, primary screen, fluorescence, F442A cells. 16 h. hit rate 0.01% among 290,000. decrease of EGFP signal, % at 10 µM;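 active means EGFP signal decrease of at least 30% at 10 µM or well 3 SD below plate mean, unless failing retest; inactive means the rest, including hits failing retest or dose response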
Target sequence (Q05BA5 1-1403): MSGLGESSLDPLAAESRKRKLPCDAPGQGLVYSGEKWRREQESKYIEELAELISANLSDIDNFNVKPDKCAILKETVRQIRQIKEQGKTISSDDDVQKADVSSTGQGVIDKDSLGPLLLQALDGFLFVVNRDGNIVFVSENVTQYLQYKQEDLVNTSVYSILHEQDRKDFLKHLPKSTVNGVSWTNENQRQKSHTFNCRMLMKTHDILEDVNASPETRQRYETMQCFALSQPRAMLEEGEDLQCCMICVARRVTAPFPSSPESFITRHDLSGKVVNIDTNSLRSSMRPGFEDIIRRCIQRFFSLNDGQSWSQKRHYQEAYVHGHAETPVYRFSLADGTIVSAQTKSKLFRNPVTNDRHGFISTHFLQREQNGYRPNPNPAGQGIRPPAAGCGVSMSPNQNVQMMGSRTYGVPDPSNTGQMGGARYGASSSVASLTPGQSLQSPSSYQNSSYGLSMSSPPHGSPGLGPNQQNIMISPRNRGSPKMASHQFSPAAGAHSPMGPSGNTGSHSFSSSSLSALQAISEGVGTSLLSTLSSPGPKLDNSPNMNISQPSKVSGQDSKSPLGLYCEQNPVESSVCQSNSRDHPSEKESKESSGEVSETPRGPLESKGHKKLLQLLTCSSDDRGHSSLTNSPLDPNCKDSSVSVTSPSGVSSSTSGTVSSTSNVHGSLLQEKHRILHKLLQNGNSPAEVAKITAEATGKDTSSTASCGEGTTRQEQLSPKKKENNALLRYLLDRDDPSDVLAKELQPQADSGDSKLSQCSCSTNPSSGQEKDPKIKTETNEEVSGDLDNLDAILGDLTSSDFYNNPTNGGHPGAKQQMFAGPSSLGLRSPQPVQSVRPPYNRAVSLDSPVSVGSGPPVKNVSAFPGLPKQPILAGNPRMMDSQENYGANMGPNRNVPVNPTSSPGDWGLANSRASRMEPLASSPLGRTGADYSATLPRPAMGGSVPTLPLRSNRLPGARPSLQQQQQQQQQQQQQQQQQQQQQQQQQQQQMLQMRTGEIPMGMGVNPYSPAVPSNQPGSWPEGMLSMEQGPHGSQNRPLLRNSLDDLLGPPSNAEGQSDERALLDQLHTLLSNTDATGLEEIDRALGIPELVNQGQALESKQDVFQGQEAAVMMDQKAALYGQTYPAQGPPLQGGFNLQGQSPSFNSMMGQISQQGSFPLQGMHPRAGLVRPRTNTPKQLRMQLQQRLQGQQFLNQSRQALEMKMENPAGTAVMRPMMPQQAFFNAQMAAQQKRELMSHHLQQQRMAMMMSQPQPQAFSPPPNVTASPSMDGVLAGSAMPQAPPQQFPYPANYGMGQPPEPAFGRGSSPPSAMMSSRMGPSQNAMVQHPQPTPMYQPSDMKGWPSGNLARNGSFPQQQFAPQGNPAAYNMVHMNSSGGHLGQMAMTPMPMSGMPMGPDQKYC
Yeast superoxide – reduction of superoxide in aged yeast, primary screen, HTS. superoxide response (% of plate mean), % at 10 µM. hit rate 0.18% among 330,000. AID 2690, 2010. S. cerevisiae aged cells, superoxide DHE fluorescence; hits give low values;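 active means superoxide response under a set limit, about three screen SD below normal, cut at about 65% in these data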;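 further: yeast aged for seven days with compound at 30 °C before DHE staining; 100% = average MFI of all compound-treated wells on the plate with controls excluded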
beta cell repl – inducers of MIN6 beta-cell proliferation, primary screen, ATP luminescence, uHTS; proliferation, % at 10 µM; AID 2380, 2010; MIN6 cells proliferation, ATPlite luminescence, 48 h; cells starved in 0.2% serum; 100% = growth in 10% serum; hit rate 0.29% among 330,000;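 active means compounds whose signal lies at least 3.5 SD above the mean of all wells on their plate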;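 further: 0% = DMSO-treated cells in low-serum medium and 100% = 10% serum control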
H9c2 protect – cardioprotection against H2O2-induced cell death, primary screen, uHTS, H9c2 cells, ATPLite luminescence; protection from H2O2 cell death, % at 20 µM; hit rate 0.63% among 360,000; H9c2 cardiomyocytes, H2O2 injury protection, 2 h; AID 588492, 2011;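 active means compounds giving at least 50% protection of heart cells from peroxide-induced death in the single-dose screen, raw or plate-pattern-corrected value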;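 further: 0% = DMSO wells with peroxide and 100% = DMSO wells without peroxide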
HSV replic up – enhancers of HSV replication in host cells, fold increase, host cell viability; AID 1956, 2009; hit rate 0.005% among 220,000; maximum fold increase; HSV replication augmentation in cells; in the data active means maximum fold increase above about 1.5; tested in PC3 cells
V-ATPase pH – regulators of yeast V-ATPase proton pumping, primary screen, pHLuorin cytosolic pH fluorescence | S. cerevisiae | response, % at 10 µM | hit rate 0.37% among 350,000 | AID 504577, 2011; in the data active means response mostly above about 7.3%, no sharp cut-off; inactive means mostly below about 5.4%; further: actives read high
The depositor's hits bear a star; i = inactive; / = no result given.

SMILES	pCIP destab	Yeast superoxide	beta cell repl	H9c2 protect	HSV replic up	V-ATPase pH
CCC(C)N(C(=O)COC(=O)Cc1n[nH]c(=O)c2ccccc12)C1CCS(=O)(=O)C1 (configuration not stated)	-4.5	94.0	3.1	59.5*	i	-0.2
CCc1cc(C(=O)N/N=C/c2ccc(O)cc2O)c2ccccc2n1	-16.4	117.9	-5.2	53.0*	/	-1.5
COCCCN1C(=O)C(CC(=O)NCCCN(C)C)CC(C(=O)N2CCOCC2)=C1C (configuration not stated)	/	/	/	-2.3	/	/
CC1(C)Oc2ccc3ccc(=O)oc3c2/C(=C/Nc2ccccn2)C1=O	-9.8	110.5	-3.1	55.9*	i	1.7
NC(=O)c1ccc(NC(=O)COc2cccc3c2CCNC3=O)cc1	/	/	-1.1	78.7*	/	-2.7
NC(=O)c1cccc(Nc2nc(C(N)COCc3ccccc3)cs2)n1 (configuration not stated)	/	/	/	88.0*	/	/
CCOC(=O)c1cccc(NC(=O)CSc2nc3ccccc3c(=O)n2CCOC)c1	-5.6	97.6	-1.6	68.9*	i	2.1
CCC(=O)Nc1cccc(NC(=O)c2ccc(C)cc2Cl)c1	-7.7	107.6	-1.6	-6.7	i	16.5*
CSCc1ccc(C(=O)OCC(=O)NC2CCCC2)o1	/	/	/	2.3	/	-2.5
COc1ccc2nc3c(cc2c1)c(NC(=O)C1CCCO1)nn3CC(C)C (configuration not stated)	-4.6	91.0	-2.4	97.7*	i	-2.1
CCCNC(=O)c1ccc2c(=O)c(O)c(-c3cccc(Br)c3)[nH]c2c1	21.5	100.8	-7.9	53.7*	i	5.7
CCCC(=O)Nc1nc2ccc(NC(=O)c3ccc(Br)o3)cc2s1	-4.6	106.1	-2.8	72.6*	i	-0.6
Cc1ccc2cc3c(NC(=O)c4cccnc4)nn(C)c3nc2c1	2.8	119.7	-0.3	58.9*	i	3.5
COc1ccc(OCCCC(=O)Nc2cc(Cl)ccc2-n2cncn2)cc1	/	99.3	2.1	-3.5	/	-3.6
C=CCN1C(=O)/C(=C2\SC(N3CCOCC3)=NC2=O)c2cc(Br)ccc21	2.1	99.6	-1.0	76.1*	i	-3.8
CC(=O)n1cc(/C=N/NC(=O)c2sc(C)nc2C)c2ccccc21	-9.3	111.2	-0.8	56.5*	i	-1.8
CN(CC1CCCO1)S(=O)(=O)c1ccc(C(=O)Nc2ccccc2F)cc1 (configuration not stated)	-13.0	89.1	-1.8	2.9	/	1.1
O=C(CNC(=O)C(c1ccccc1)c1ccccc1)N/N=C/c1ccc(O)cc1O	-15.3	92.2	-5.2	56.5*	i	-3.4
COc1ccccc1C(=O)NCCN1CCN(c2ccccc2)CC1	1.5	97.4	-3.0	10.0	/	2.3
COc1ccc(S(=O)(=O)C(C#N)c2nc3ccccc3nc2N2CCCC(C)C2)cc1 (configuration not stated)	-35.4	92.3	-2.2	-12.8	1.6*	1.4
O=C(CSc1ncc(-c2ccccc2)n1CC1CCCO1)N1CCCCC1 (configuration not stated)	1.4	107.0	-4.1	-3.9	i	3.8
CSCCC(NS(=O)(=O)c1ccc(C)cc1)C(=O)NCC(C)(C)N1CCOCC1 (configuration not stated)	/	86.9	-0.6	3.7	/	2.1
C/C(=N\NC(=O)COc1ccc(C#N)cc1)c1ccccc1OC(F)F	3.3	99.5	6.9*	5.2	i	-1.3
CCOc1ccc(CC(=O)Nc2c(C(N)=O)oc3ccc(Br)cc23)cc1OCC	-13.8	85.0	7.9	78.2*	i	-2.2
CCOc1cc(/C=C/c2nc3ccccc3c(=O)[nH]2)ccc1O	-19.4	85.9	-5.1	57.1*	/	-2.7
SMILES	pCIP destab	Yeast superoxide	beta cell repl	H9c2 protect	HSV replic up	V-ATPase pH
COc1cc(/C=C(/C#N)c2nc3ccccc3[nH]2)ccc1OCc1ccc(C(=O)O)o1	-17.0	107.3	-0.6	-0.4	i	0.9
O=C(CCN1C(=O)[C@@H]2Cc3ccccc3CN2C1=O)N[C@H](C(=O)O)c1ccccc1	-2.9	100.7	1.5	-1.6	/	5.6
COc1ccc(OC)c(N2C(=O)c3cccnc3C2=O)c1	-5.2	101.5	-0.2	3.8	/	-0.5
O=C1CC(C(F)(F)F)=NN1	-18.6	104.4	-0.7	0.8	i	0.0
COc1cc(C(=O)N/C(=C/c2ccc(F)cc2)C(=O)NC(C(=O)O)c2ccccc2)cc(OC)c1OC (configuration not stated)	-8.2	92.9	-2.4	3.4	/	-0.2
CCOc1ccc(-n2cc(-c3ccccc3)c3c(N4CCOCC4)ncnc32)cc1	1.7	100.3	-5.2	63.0*	i	-1.8
CC(C)N=c1scc(-c2cccs2)n1/N=C/c1ccc(O)c(O)c1O	-9.0	99.3	-2.2	50.5*	i	-2.3
COc1cccc(-c2cnc3c(NC(C)=O)cc(-c4cccc(NS(C)(=O)=O)c4)cn23)c1	/	/	/	63.3*	/	/
COCc1cccc(-c2csc(C(C)(NC(C)=O)c3ccc(OC)cc3)n2)c1 (configuration not stated)	/	/	/	2.9	/	/
CC(=O)OC[C@@H]1CN(Cc2ccccc2)C[C@H](n2cnc3c(N4CCOCC4)ncnc32)O1	/	/	/	-4.1	/	/
CCOc1ccc(C)cc1S(=O)(=O)n1cnc2ccccc21	-9.9	89.2	-4.7	2.7	/	8.6
CCC(NC(=O)COc1cc2c(c3oc(=O)c(C)c(C)c13)CCC(C)(C)O2)C(=O)O (configuration not stated)	-6.6	93.9	-1.3	3.9	/	4.4
CC1CCc2nc3ccccc3c(C(=O)OCC(=O)N3CCc4ccccc43)c2C1 (configuration not stated)	-10.2	92.7	1.5	29.2	i	15.7*
O=C(/C=C\c1ccccc1)NCC(=O)N/N=C/c1ccc(O)cc1O	-12.3	110.3	-1.5	65.6*	/	12.2*
CC(OC(=O)Cc1ccccc1[N+](=O)[O-])C(=O)NC(=O)NC1CCCCC1 (configuration not stated)	/	93.8	0.1	0.3	/	-0.6
COc1ccccc1NC1CCCCC1NS(=O)(=O)c1ccc(C)cc1 (configuration not stated)	-8.1	/	-3.2	-6.5	/	-0.8
Oc1c(C(Nc2cccc(C(F)(F)F)c2)c2cccnc2)ccc2cccnc12 (configuration not stated)	0.1	81.2	-6.2	58.9*	i	-2.5
O=c1c2c3nc4ccccc4nc3n(/N=C/c3ccco3)c2ncn1CCC1=CCCCC1	-2.3	104.2	-4.4	0.2	i	-1.1
CCOC(=O)Cc1cnc(NC(=O)CSc2nc(C(C)C)cc(=O)[nH]2)s1	6.8	103.3	0.0	0.2	/	3.7
Cc1cc(C)c2c3c(c(-c4ccccc4)n2n1)c(=O)n(C)c(=O)n3C	/	/	/	-1.0	/	0.1

Screening results deposited in PubChem by several laboratories.
